Composite z-score, z-score and composite Z-score data for five molecules are collected here from PubChem BioAssay.

Calls of active or inactive are those of the source.

Assay [1] has as its system Human papillomavirus type 1a protein E7 (residues 44-93). Kind of assay: small molecules binding HPV E7 44-93 – biochemical, small-molecule microarray, residues 44-93, 635 nm fluorescence, primary screen (AID 1108).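 Also: E7 fragment applied at 1 µg/mL in TBST for 1 h at 4 C; score combines spot fluorescence with its signal to noise ratio.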 The settings on record: fluorescence 635 nm, higher = more signal.
A short description of assay [2]: hepatitis C replication reporter changes, two-sided – Huh7 cells, luciferase reporter, HCV replication inhibitor project, primary screen (AID 1109).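 Also: huh7 hepatoma cells harbouring a luciferase neomycin HCV replicon reporter; luciferase luminescence as measure of HCV replicon replication; test concentration not given here.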 Particulars: Huh7 HCV replicon luciferase reporter, 48 h; higher = more signal. In general terms: In a reporter assay the amount or activity of a reporter protein is the signal.
In assay [3] the target is Left-right determination factor 2 (Homo sapiens) (UniProt O00292). Description: small molecules binding LEFTY2 protein – biochemical, small-molecule microarray, 635 nm fluorescence scan, primary screen (AID 1110). The settings on record: higher = more signal.
Sequence of Left-right determination factor 2 (Homo sapiens) (O00292 whole entry, looked up): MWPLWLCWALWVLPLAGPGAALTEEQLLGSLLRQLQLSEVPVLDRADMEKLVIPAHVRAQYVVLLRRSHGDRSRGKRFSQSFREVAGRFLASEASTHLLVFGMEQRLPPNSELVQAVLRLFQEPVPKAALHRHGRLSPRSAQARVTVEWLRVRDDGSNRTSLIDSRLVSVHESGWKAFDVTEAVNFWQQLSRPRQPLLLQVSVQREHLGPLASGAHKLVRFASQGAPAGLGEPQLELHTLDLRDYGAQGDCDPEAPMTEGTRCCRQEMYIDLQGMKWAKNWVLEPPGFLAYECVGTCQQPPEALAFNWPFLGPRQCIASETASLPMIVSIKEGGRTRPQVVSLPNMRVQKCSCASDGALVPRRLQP
The target of assay [4] is Calmodulin-1 (Homo sapiens) (UniProt P0DP23). Description: small molecules binding calmodulin-1 with EGTA – biochemical, small-molecule microarray, Cy5-labelled CALM1, profiling panel (AID 1111).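 Also: labelled calmodulin applied in Tris saline Tween buffer holding calcium plus EGTA and DTT.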 Particulars: Cy5-CALM1 binding fluorescence, higher = more signal.
The target is the same in assay [5]. Kind of assay: small molecules binding Ca-loaded calmodulin-1 – biochemical, small-molecule microarray, Cy5-labelled CALM1, plus calcium, artefact control for SMM control-protein annotation, profiling panel (AID 1112).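 Also: score merges spot fluorescence with signal to noise from triplicate slides.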 The settings on record: Cy5-CALM1 binding fluorescence, higher = more signal.
A short description of assay [6]: probe aWnt5a binding to arrayed compounds – biochemical, biotinylated probe, 635/667 nm fluorescence, primary screen (AID 1113).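 Also: score merges 667 nm fluorescence intensity with signal-to-noise per printed feature.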 The settings on record: small-molecule microarray, higher = more signal.
Assay [7] is described as follows: probe aShh binding to arrayed compounds – biochemical, biotinylated probe, 635/667 nm fluorescence, primary screen (AID 1114).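 Also: probe is biotin-labelled aShh protein from a stem cell growth factor screen; measures binding of labelled protein to compounds printed on the slide; score merges feature fluorescence at 667 nm with signal-to-noise.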 Particulars: small-molecule microarray, higher = more signal.
Assay [8] is described as follows: probe aNog binding to arrayed compounds – biochemical, biotinylated probe, 635/667 nm fluorescence, primary screen (AID 1115).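 Also: probe is biotinylated aNog protein used at 0.15 µg/mL for 1 h at 4 C; z-score combines 667 nm fluorescence of each spot with its signal to noise.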 The settings on record: small-molecule microarray, higher = more signal.
Assay [9] has as its target Torsin-1A-interacting protein 1 (Homo sapiens) (UniProt Q5JTV8). Description: compound microarray binding of lysate hLAP1 – cell lysate, small-molecule microarray, COS7 lysate, 635/667 nm fluorescence, primary screen (AID 1116). Particulars: 635 nm fluorescence, higher = more signal.
Assay [10] concerns the target Alpha-bungarotoxin (Bungarus multicinctus) (UniProt P60615). Kind of assay: compounds binding labelled alpha-BTX control protein – biochemical, small-molecule microarray, Alexa647 label, 635/667 nm fluorescence, artefact control for SMM control protein annotation, profiling panel (AID 1117). The settings on record: alpha-BTX-A647 binding fluorescence, higher = more signal.

Assay [11] has as its target Albumin (Bos taurus) (UniProt P02769). Description: compounds binding labelled BSA control protein – biochemical, small-molecule microarray, Alexa647 label, 635/667 nm fluorescence, artefact control for SMM control protein annotation, profiling panel (AID 1118).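 Also: score merges 667 nm emission intensity and signal-to-noise per printed compound spot.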 The settings on record: BSA-A647 binding, fluorescence 635 nm, higher = more signal.
A short description of assay [12]: probe aXIP binding to arrayed compounds – biochemical, NeuroSMM set, 635/667 nm fluorescence, primary screen (AID 1119).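 Also: probe is the protein aXip251-270 applied at 1 µg/mL to compound-printed slides; binding of probe to printed compounds measured as 667 nm fluorescence plus signal to noise.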 The settings on record: small-molecule microarray, higher = more signal, called active from +8 up or from −8 down.
A short description of assay [13]: probe aNOTCH3 binding on compound microarray – biochemical, small-molecule microarray, 635/667 nm fluorescence, primary screen (AID 1120).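 Also: probe is a biotin-tagged antibody raised against NOTCH3 rather than NOTCH3 protein; score merges spot fluorescence near 667 nm with spot signal to noise.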 The settings on record: higher = more signal.
Assay [14] in a line: probe aNOTCH2 binding on compound microarray – biochemical, small-molecule microarray, 635/667 nm fluorescence, primary screen (AID 1121).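 Also: score merges feature fluorescence read at 667 nm with its signal to noise.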 Particulars: higher = more signal.
The target of assay [15] is Carbonic anhydrase 2 (Homo sapiens) (UniProt P00918). Kind of assay: compounds binding carbonic anhydrase 2 – biochemical, small-molecule microarray, Alexa647-labelled CAII, profiling panel (AID 1122). Particulars: CAII-A647 binding fluorescence, higher = more signal.
Assay [16] can be described thus: COS7 lysate on small-molecule microarray, probe aHis, 635 nm (AID 1123).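 Also: z-score combines 667nm fluorescence intensity with signal-to-noise per printed compound spot.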 The settings on record: COS7 cell lysate, fluorescence, higher = more signal.
A short description of assay [17]: probe aLAP1 signal on lysate-treated microarray – cell lysate, small-molecule microarray, COS7 lysate, primary screen (AID 1124).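 Also: lysate comes from COS7 cells expressing LAP1 and is applied at 0.3 µg/mL; score merges spot fluorescence near 667 nm with signal-to-noise over triplicate slides.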 Particulars: probe aLAP1, fluorescence, higher = more signal.
Assay [18] concerns Sam68 (KHDRBS1). Kind of assay: compounds binding KHDRBS1 protein – biochemical, small-molecule microarray, 635 nm fluorescence, primary screen (AID 1125).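 Also: score merges 667 nm channel intensity with signal to noise over triplicate slides.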 The settings on record: higher = more signal.
The test system of assay [19] is Chordin-like protein 2 (CHRDL2). Description: compounds binding chordin-like 2 – biochemical, small-molecule microarray, 635 nm fluorescence, primary screen (AID 1126).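 Also: printed compound slides probed with Chrdl2 protein at 4 µg/mL for 1 h at 4 C; score merges 667 nm emission intensity with signal to noise over three replicate slides.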 Particulars: fluorescence 635 nm, higher = more signal.
The target in assay [20] is Concanavalin-A (Canavalia ensiformis) (UniProt P02866). Kind of assay: compounds binding concanavalin A lectin – biochemical, small-molecule microarray, Alexa647 label, 635 nm, artefact control for SMM control protein annotation, primary screen (AID 1127).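 Also: z combines 667 nm emission intensity with signal-to-noise across three replicate slides.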 Particulars: ConA-A647 binding fluorescence, higher = more signal.
Sequence of Concanavalin-A (Canavalia ensiformis) (P02866 whole entry, looked up): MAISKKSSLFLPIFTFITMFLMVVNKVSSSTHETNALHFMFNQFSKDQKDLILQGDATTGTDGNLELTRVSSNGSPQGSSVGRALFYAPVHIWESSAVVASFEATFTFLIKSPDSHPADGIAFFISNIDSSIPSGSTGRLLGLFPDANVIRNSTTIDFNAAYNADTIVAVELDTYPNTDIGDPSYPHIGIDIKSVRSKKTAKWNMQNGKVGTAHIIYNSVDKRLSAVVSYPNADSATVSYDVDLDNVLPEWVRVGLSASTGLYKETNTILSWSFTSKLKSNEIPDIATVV

Sequence of Albumin (Bos taurus) (P02769 whole entry, looked up): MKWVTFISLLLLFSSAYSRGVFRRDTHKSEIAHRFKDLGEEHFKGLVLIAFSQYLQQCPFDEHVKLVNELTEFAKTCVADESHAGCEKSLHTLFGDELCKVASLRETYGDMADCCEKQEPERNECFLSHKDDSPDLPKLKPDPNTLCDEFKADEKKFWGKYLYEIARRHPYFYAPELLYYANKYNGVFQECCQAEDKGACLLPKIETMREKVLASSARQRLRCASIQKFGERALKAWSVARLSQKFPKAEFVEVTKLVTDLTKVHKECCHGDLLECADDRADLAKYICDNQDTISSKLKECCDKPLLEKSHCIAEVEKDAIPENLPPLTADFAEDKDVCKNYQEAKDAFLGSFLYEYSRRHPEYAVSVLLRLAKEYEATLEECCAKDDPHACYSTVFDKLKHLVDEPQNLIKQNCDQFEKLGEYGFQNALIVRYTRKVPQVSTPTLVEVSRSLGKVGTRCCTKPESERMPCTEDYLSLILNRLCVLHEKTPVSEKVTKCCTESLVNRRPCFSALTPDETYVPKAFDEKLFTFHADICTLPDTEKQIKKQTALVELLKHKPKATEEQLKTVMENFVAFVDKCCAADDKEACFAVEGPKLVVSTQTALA
Sequence of Alpha-bungarotoxin (Bungarus multicinctus) (P60615 whole entry, looked up): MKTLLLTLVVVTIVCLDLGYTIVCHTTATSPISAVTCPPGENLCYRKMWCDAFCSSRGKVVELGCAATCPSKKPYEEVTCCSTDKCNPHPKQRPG
Sequence of Torsin-1A-interacting protein 1 (Homo sapiens) (Q5JTV8 whole entry, looked up): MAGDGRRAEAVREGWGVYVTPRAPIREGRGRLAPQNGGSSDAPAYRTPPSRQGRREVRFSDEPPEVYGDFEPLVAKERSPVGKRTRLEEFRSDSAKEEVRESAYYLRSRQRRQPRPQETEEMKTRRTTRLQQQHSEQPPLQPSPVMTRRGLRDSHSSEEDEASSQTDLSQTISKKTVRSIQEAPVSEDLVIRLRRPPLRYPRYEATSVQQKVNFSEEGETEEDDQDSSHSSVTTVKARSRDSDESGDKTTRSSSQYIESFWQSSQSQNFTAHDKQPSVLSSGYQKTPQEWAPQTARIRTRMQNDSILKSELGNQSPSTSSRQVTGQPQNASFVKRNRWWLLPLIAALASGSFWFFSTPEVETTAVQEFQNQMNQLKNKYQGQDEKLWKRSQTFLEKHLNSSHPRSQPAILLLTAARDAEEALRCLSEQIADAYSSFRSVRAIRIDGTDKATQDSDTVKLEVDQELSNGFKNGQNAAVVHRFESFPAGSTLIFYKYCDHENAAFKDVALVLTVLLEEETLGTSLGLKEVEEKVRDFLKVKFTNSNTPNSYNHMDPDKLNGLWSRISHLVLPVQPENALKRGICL

Regarding `O=C(NC1CC1)[C@@H]1c2ccccc2C(=O)N(Cc2cc(F)cc(C(F)(F)F)c2)[C@H]1c1ccc(CO)cc1`, the composite z-score was 0.558 in assay [1]; -1.05 in assay [3]; -0.768 in assay [4]; -0.628 in assay [5]; -0.161 in assay [6]; -0.0709 in [7]. Besides, the composite z-score is 0.0308 in [8]; 0.0706 in assay [9]; -0.405 in [10]; 0.416 in assay [11]; -0.182 in [13]; -0.112 in assay [14]. Moreover, the composite z-score is 0.237 in assay [15]; 0.668 in assay [16]; 0.747 in assay [17]; 0.521 in [18]; -0.791 in [19]; 0.0427 in assay [20]. The z-score in [2] was -0.509. The composite Z-score in [12] is -0.0461 (inactive).
Regarding `COc1ccc([Si](C)(C)[C@@H]2[C@@H](CCn3cc([C@H](O)c4ccccc4)nn3)O[C@]3(C(=O)N(Cc4cccc(N5CCC5=O)c4)c4ccccc43)[C@H]2C)cc1`, the composite z-score in [1] was -0.206; in assay [3], 0.187; in assay [4], -0.15; in assay [5] it was -0.263; in [6] it was -0.0919; in assay [7], -0.0035. The composite z-score is -0.0211 in [8]; 0.392 in assay [9]; 0.0808 in [10]; -0.185 in assay [11]; -0.152 in [13]; -0.0598 in assay [14]. Also, the composite z-score in [15] is -0.105; in [16], 0.288; in assay [17], 0.0413; in assay [18] it was -0.233; in [19], 0.422; in [20], 0.0651. The molecule also displayed a z-score in assay [2] of -2.78. Also, the composite Z-score in assay [12] was -0.0405 (inactive).
Take `COCCOC(=O)N1C(=O)[C@@]2(c3ccccc31)[C@H](C(=O)N1CCCCCCC1)[C@H]1C(=O)O[C@H](c3ccccc3)[C@H](c3ccccc3)N1[C@@H]2c1ccc(OCCO)cc1`: the composite z-score in assay [1] was 1.63; in assay [3], 1.91; in assay [4] it was 3.2; in assay [5], 1.76; in [6] it was 1.65; in [7], 3.65. Besides, the composite z-score in [8] worked out at 3.67; in assay [9], 5.73; in [10], 4.02; in assay [11] it was 0.445; in assay [13], 2.33; in assay [14], 1.21. Further, the composite z-score in [15] came out at 1.09; in assay [16], 5.19; in [17], 1.31; in assay [18], 1.32; in assay [19] it was 1.68; in assay [20], 1.28. In [2], this molecule displayed a z-score of -2.07. In addition, the composite Z-score in [12] is 10.1 (active).
Consider `[N-]=[N+]=Nc1ccccc1C[C@@]1(C(=O)N2CCCCC2)N=C(c2ccc(OCCCO)cc2)O[C@@H]1c1ccccc1N=[N+]=[N-]`, for which the composite z-score is 0.869 in assay [1]; -0.145 in assay [3]; 1.6 in assay [4]; 1.04 in assay [5]; 0.151 in assay [6]; 0.778 in [7]. The composite z-score in assay [8] was found to be 0.353; in assay [9] it was 0.71; in assay [10], 2.09; in [11] it was 0.998; in [13], 0.384; in assay [14], 0.0564. Moreover, the composite z-score is 0.299 in assay [15]; 1.33 in [16]; 0.158 in assay [17]; 1.32 in assay [18]; -0.501 in [19]; 1.12 in [20]. Also, in assay [2], the z-score was -2.71. In addition, in assay [12], the composite Z-score was 0.203 (inactive).
For `NCCCCCNC(=O)[C@H]1C[C@H]2C(=O)N3CCC[C@H]3C(=O)N2[C@H]1c1ccc(O)cc1`, the composite z-score in assay [1] came out at 1.39; in assay [3], 0.84; in assay [4], 1.99; in assay [5] it was 1.13; in assay [6] it was 0.212; in [7], 0.264. The composite z-score in assay [8] was 1.19; in assay [9] it was 1.07; in assay [10] it was 1.1; in [11], 0.851; in assay [13] it was 0.489; in assay [14], -0.0024. Further, the composite z-score in assay [15] was 0.445; in [16], 0.676; in [17], 0.0612; in [18], 1.33; in [19], 0.464; in [20] it was 1.17. In assay [2], this molecule came in with a z-score of -0.0865. Also, the composite Z-score in [12] was 1.56 (inactive).
